A number with no mark means an inactive call. Results filed as inconclusive are left out. Calls of active or inactive are those of the source. Unless noted, the call rests on the fitted dose curve.
These compounds were tested against Cytochrome P450 1A2 (Homo sapiens) (UniProt P05177) (assay: p450-cyp1a2 (AID 410)). Details: recombinant CYP1A2, luciferin-ME demethylation, luminescence; series mostly up to 57 µM.
Cytochrome P450 1A2 (Homo sapiens), sequence (P05177 whole entry, looked up): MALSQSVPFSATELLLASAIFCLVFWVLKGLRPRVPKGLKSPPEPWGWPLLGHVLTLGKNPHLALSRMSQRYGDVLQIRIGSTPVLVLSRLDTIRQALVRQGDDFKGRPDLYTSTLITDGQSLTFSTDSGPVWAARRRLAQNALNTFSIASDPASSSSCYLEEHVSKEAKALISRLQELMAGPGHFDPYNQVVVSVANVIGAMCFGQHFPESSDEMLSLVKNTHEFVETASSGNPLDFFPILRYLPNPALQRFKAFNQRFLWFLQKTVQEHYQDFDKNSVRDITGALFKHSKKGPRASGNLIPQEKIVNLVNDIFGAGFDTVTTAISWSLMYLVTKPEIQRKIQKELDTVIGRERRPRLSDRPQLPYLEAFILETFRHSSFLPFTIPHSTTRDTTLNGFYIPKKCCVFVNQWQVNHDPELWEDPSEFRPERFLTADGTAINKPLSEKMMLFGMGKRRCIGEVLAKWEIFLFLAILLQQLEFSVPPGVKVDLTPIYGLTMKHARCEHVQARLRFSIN
Procedure, shortened: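 20nM CYP1A2, 100uM Luciferin-ME (=Km), 100mM KPO4; cpd 10 min RT; +NADPH regen, 60 min RT; stop/detect 20 min; luminescence. Normalized to furafylline 57 uM = full inhibition.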
For O=C(N/N=C\c1ccccc1O)c1ccccc1O, the Potency was 0.794 µM (active).
With COc1ccccc1N1CCN(C[C@@H](C(=O)NC(C)(C)C)c2ccccc2)CC1 the Potency was 0.631 µM (active).
In the case of OC[C@@H](O)COc1cccc2ccccc12, the Potency was 0.631 µM (active).
Fc1ccc([C@H]2CCNC[C@H]2COc2ccc3c(c2)OCO3)cc1 was tested, and the Potency was 3.16 µM (active).
With CCCn1c(=O)c2[nH]c(-c3ccccc3)nc2n(CCC)c1=O the Potency was 0.0794 µM (active).
In the case of C#CCCCCCCCCCCCCCCCC(=O)O, the Potency was 6.31 µM (active).
For COc1cc(OC)c(C(=O)CCCCN2CCC3(CC2)NC(=O)NC3=O)cc1NS(=O)(=O)c1ccc(C(F)(F)F)cc1, the Potency was “inactive”.
With O=C1C(=O)N(Cc2ccc(Cl)c(Cl)c2)c2ccccc21 the Potency was 12.6 µM (active).
With CCCn1c(=O)[nH]c2nc(-c3ccc(S(=O)(=O)O)cc3)[nH]c2c1=O the Potency was “inactive”.
CCCCC(=O)NCCc1c(Cc2ccccc2)[nH]c2ccccc12 was tested, and the Potency was 3.16 µM (active).
In the case of CSc1nc(NC2CCCC2)c([N+](=O)[O-])c(NC2CCCC2)n1, the Potency was 3.98 µM (active).
COC(=O)/C=C\c1cc(O)ccc1O was tested, and the Potency was 3.98 µM (active).
For CC[C@]1(O)C[C@@H]2CN(CCc3c([nH]c4ccccc34)[C@](C(=O)OC)(c3cc4c(cc3OC)N(C=O)[C@H]3[C@@](O)(C(=O)OC)[C@H](C(=O)OC)[C@@]5(CC)C=CCN6CC[C@]43[C@H]65)C2)C1, the Potency was “inactive”.
In the case of NS(=O)(=O)c1cccc2c1c([N+](=O)[O-])cc1[nH]c(=O)c(=O)[nH]c12, the Potency was “inactive”.
With c1ccc2cc(C3=NCCN3)ncc2c1 the Potency was 0.501 µM (active).
For CS(=O)(=O)Nc1ccc([N+](=O)[O-])cc1OC1CCCCC1, the Potency was 3.98 µM (active).
COc1cccc(C=NC=Nc2cccc(OC)c2)c1 was tested, and the Potency was 1 µM (active).
For CCCCC#Cc1nc(NC)c2ncn([C@@H]3O[C@@H](CO)[C@H](O)[C@H]3O)c2n1, the Potency was 31.6 µM (active).

Each compound was assayed against Glucocorticoid receptor (Homo sapiens) (UniProt P04150) (assay: GR-GFP Redistribution (AID 450;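 active means compounds whose dose series gives a full or clear partial fitted curve of increased nuclear translocation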)). Details: U2OS GR-GFP nuclear translocation, laser cytometry, 2 h.
Glucocorticoid receptor (Homo sapiens), sequence (P04150 whole entry, looked up): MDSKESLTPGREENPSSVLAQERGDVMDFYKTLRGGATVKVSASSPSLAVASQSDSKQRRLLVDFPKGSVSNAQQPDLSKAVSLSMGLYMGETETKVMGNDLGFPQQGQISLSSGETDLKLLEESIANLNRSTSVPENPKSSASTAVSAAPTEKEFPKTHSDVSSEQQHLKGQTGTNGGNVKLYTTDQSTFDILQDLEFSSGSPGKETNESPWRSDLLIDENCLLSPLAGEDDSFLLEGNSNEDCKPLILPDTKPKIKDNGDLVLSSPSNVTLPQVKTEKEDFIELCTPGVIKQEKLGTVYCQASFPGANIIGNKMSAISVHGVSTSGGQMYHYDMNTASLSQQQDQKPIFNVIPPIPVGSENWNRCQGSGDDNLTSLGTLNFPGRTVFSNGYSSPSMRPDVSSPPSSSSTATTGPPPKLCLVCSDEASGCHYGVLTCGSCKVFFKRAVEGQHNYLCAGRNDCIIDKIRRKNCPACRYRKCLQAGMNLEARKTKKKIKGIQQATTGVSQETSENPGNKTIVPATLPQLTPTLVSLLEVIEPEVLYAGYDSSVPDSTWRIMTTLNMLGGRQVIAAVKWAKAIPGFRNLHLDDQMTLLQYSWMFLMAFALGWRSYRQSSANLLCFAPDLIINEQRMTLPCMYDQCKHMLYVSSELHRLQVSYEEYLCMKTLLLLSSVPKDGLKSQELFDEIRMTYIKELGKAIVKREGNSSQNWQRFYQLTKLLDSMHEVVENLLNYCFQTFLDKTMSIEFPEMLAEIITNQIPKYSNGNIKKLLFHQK
O=C(N/N=C\c1ccccc1O)c1ccccc1O was tested, and the Potency was over 46 µM.
COc1ccccc1N1CCN(C[C@@H](C(=O)NC(C)(C)C)c2ccccc2)CC1 was tested, and the Potency was over 46 µM.
For O=C(c1ccc2c(c1)OCO2)N1CCCCC1, the Potency was over 46 µM.
Compound CC(C)(C)Cn1nc(-c2ccc(Cl)cc2)c2c(N)ncnc21 has a Potency of over 46 µM.
CCCn1c(=O)c2[nH]c(-c3ccccc3)nc2n(CCC)c1=O gave a Potency of over 46 µM.
C[C@H](O)CO[C@H]1[C@H]2O[C@H]3[C@H](O)[C@@H](O)[C@@H](O[C@H]4[C@H](O)[C@@H](O)[C@@H](O[C@H]5[C@H](O)[C@@H](O)[C@@H](O[C@H]6[C@H](O)[C@@H](OC[C@H](C)O)[C@@H](O[C@H]7[C@H](O)[C@@H](OC[C@H](C)O)[C@@H](O[C@H]8[C@H](O)[C@@H](O)[C@@H](O[C@@H]([C@@H]1O)[C@@H](CO)O2)O[C@@H]8CO)O[C@@H]7CO)O[C@@H]6CO)O[C@@H]5CO)O[C@@H]4CO)O[C@@H]3CO gave a Potency of over 46 µM.
For C[C@@H]1c2ccccc2CN1CC1=NCCN1, the Potency was over 46 µM.
In the case of Cc1cc(Cn2cnc3c2C[C@@H](C(=O)O)N(C(=O)C(c2ccccc2)c2ccccc2)C3)ccc1N(C)C, the Potency was over 46 µM.
Compound COc1cc(OC)c(C(=O)CCCCN2CCC3(CC2)NC(=O)NC3=O)cc1NS(=O)(=O)c1ccc(C(F)(F)F)cc1 has a Potency of over 46 µM.
O=C1C(=O)N(Cc2ccc(Cl)c(Cl)c2)c2ccccc21 showed a Potency of over 46 µM.
Work on COCCNC(=O)COc1ccc(OCCNC[C@@H](O)COc2ccccc2)cc1 yielded a Potency of over 46 µM.
Compound CCOC(OCC)P(=O)(O)CCCNCc1ccc(Cl)c(Cl)c1 has a Potency of over 46 µM.
Work on C[C@@H]1Nc2ccc(Cl)cc2S(=O)(=O)N1 yielded a Potency of over 46 µM.
Compound NCCCNCCCCN(CCCN)/[N+]([O-])=N/O has a Potency of over 46 µM.
Work on CCCCCCCC(=O)O[C@H](CC(=O)O)C[N+](C)(C)C yielded a Potency of over 46 µM.
Work on CCCCCCCCCCCCC(=O)N1CCCC[C@H]1CNC(=O)[C@@H](N)CCCCN yielded a Potency of over 46 µM.
CCOC(=O)C1=C(C)NC(c2ccccc2)=C(C(=O)OCc2ccc([N+](=O)[O-])cc2)[C@@H]1C#Cc1ccccc1 gave a Potency of over 46 µM.
CC[C@]1(O)C[C@@H]2CN(CCc3c([nH]c4ccccc34)[C@](C(=O)OC)(c3cc4c(cc3OC)N(C=O)[C@H]3[C@@](O)(C(=O)OC)[C@H](C(=O)OC)[C@@]5(CC)C=CCN6CC[C@]43[C@H]65)C2)C1 was tested, and the Potency was over 46 µM.
Potency means the concentration at half of the fitted maximal effect.
